# Measurements as given in PubChem BioAssay.
# Inconclusive results are not listed. Calls of active or inactive are those of the source.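 How the source made its calls, unless noted: active means GFP response above 150% of the DMSO control; inconclusive means Fewer than 70 cells counted for a yeast strain; inactive means the rest.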
# Tests used:
# [1] = yeast TOR pathway RPL19A-GFP modulators, primary screen, cell-based, S. cerevisiae, multiplex flow cytometry (AID 1862; in the data active means percent of DMSO control GFP below about 86%;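 further: lower values mimic rapamycin by blocking the RPL19A rise seen in DMSO cells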); settings: S. cerevisiae RPL19A-GFP strain, flow cytometry fluorescence, 3 h; at 10 µM; stronger effect = lower value
# [2] = modulators of MEP2-GFP levels in yeast, primary screen, S. cerevisiae, multiplex flow cytometry (AID 1867;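 active means GFP response, as percent of the DMSO control, above the screen-wide mean plus 3 SD, about 139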;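 further: median GFP channel fluorescence of barcode-gated MEP2-GFP cells measured by flow cytometry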); settings: S. cerevisiae MEP2-GFP strain, 3 h, at 10 µM, stronger effect = higher value, 100% means same as DMSO wells
# [3] = modulators of CIT2-GFP expression in yeast, primary screen, S. cerevisiae, GFP fusion, multiplex flow cytometry (AID 1870;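 active means percent response above a set limit, the screen-wide mean plus 3 SD, cut at about 130% in these data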;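 further: barcoded CIT2-GFP strain pooled with four other GFP strains with rapamycin as positive control; median GFP fluorescence per well over plate mean of DMSO wells so 100% = DMSO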); settings: 3 h, at 10 µM, stronger effect = higher value
# [4] = modulators of LAP4-GFP expression in yeast, primary screen, S. cerevisiae, multiplex flow cytometry (AID 1873;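 active means GFP signal, as percent of the solvent control, above the screen mean plus 3 SD, about 149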); settings: 3 h, at 10 µM, stronger effect = higher value
# [5] = inhibitors of CD8+ T cell-vesicle binding, pilot screen, LFA-1/ICAM-1 modulator project, MLPCN validation set, flow cytometry (AID 2523;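 active means response below a set limit, under 55% cells CD8-positive and vesicle-bound, and CD8 cells' 90th-percentile brightness under 279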;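 on vesicle binding response: mean PE anti-B7-1 fluorescence of CD8+ cells relative to row control; 100% = QL9-loaded vesicles with DMSO vehicle in the same plate row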); settings: 2C mouse CD8+ T cells, at 7 µM, stronger effect = lower value; double positive events: measured here: CD8+/vesicle+ event percentage
# [6] = target: Integrin beta-1 (Homo sapiens) + Integrin alpha-4 (Homo sapiens) (UniProt P13612+P05556); test: inhibition of HUTS-21 binding to VLA-4, pilot screen, VLA-4 allosteric modulator project, U937 cells, HUTS-21 mAb, flow cytometry, validation set (AID 2674;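 active means inhibition above 50%, about 3 SD of the validation set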;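 further: antibody binding induced by the VLA-4 ligand LDV present at three times its Kd; 0% = LDV ligand with antibody and no compound and 100% = antibody without LDV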); settings: HUTS-21 LIBS mAb binding, at 6.7 µM, stronger effect = higher value, binding induced by LDV ligand
# Sequence of Integrin beta-1 (Homo sapiens) + Integrin alpha-4 (Homo sapiens) (P05556 whole entry, looked up): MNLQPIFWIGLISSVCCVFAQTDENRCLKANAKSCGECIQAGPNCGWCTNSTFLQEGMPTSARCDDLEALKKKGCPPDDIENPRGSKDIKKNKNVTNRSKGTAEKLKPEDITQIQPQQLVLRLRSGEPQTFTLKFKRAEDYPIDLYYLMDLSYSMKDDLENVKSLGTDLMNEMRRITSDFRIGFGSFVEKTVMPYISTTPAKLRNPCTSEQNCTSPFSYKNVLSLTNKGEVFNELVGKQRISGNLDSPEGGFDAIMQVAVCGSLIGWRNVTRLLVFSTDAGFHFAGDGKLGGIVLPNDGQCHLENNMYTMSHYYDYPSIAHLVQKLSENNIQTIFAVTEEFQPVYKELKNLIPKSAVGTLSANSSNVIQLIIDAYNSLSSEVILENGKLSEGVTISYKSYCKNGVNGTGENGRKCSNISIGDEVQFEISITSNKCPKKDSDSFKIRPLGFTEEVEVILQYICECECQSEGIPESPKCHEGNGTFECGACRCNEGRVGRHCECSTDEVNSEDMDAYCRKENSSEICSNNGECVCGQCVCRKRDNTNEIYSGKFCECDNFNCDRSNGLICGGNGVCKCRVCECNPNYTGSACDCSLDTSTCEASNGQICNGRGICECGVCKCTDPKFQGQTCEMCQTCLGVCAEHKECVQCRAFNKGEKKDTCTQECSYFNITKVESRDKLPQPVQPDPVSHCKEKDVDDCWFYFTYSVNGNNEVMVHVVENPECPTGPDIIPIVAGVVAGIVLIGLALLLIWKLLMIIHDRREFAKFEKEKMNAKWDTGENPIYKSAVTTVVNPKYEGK
# Sequence of Integrin beta-1 (Homo sapiens) + Integrin alpha-4 (Homo sapiens) (P13612 whole entry, looked up): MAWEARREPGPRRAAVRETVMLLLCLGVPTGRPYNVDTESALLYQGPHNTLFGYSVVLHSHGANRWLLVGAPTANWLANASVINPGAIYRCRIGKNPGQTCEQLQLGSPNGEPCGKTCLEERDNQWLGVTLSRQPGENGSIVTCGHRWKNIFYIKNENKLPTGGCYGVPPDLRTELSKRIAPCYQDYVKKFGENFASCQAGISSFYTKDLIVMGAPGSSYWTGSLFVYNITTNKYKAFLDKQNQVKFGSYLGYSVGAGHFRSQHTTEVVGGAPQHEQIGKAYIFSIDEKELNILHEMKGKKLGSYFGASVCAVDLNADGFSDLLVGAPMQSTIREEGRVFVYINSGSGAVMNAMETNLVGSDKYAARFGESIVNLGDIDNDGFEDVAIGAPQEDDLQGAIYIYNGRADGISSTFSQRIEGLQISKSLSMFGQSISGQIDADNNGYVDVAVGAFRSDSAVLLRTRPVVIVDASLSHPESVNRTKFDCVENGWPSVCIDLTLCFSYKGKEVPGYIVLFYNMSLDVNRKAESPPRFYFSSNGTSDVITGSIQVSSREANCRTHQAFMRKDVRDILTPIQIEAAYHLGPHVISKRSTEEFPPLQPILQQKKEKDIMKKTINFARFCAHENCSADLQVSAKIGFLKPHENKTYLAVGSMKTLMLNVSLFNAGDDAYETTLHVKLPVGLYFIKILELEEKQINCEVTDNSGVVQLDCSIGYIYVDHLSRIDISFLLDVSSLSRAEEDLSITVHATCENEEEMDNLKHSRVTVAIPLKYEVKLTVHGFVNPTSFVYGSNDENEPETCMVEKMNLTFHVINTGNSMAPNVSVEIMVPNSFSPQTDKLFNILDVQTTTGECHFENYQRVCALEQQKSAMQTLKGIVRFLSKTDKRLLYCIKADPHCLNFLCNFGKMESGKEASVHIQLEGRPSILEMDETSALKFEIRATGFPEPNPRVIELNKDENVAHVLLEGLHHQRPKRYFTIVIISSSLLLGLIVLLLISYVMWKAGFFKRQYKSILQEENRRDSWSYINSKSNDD
# [7] = superoxide lowering in aged yeast cells, pilot screen, validation compound set (AID 2706;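 active means superoxide response below 65% of plate, a cut near 3 SD across the whole screen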;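 further: yeast exposed to compound for one week at 30 degrees C before staining; 100% = mean of all compound wells on the same plate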); settings: S. cerevisiae aging, superoxide DHE fluorescence; at 10 µM, stronger effect = lower value
# [8] = target: Beta-adrenergic receptor kinase 1 (Homo sapiens) (UniProt P25098); test: GRK2 binders displacing RNA aptamer, biochemical, validation, human GRK2, bead flow cytometry (AID 488806;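 active means aptamer binding inhibition above 30%, about 3 SD of noise from non-fluorescent compounds; inactive means inhibition at or below 30%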); settings: bead-bound GRK2, FAM-aptamer displacement, at 10 µM, stronger effect = higher value
# Sequence of Beta-adrenergic receptor kinase 1 (Homo sapiens) (P25098 whole entry, looked up): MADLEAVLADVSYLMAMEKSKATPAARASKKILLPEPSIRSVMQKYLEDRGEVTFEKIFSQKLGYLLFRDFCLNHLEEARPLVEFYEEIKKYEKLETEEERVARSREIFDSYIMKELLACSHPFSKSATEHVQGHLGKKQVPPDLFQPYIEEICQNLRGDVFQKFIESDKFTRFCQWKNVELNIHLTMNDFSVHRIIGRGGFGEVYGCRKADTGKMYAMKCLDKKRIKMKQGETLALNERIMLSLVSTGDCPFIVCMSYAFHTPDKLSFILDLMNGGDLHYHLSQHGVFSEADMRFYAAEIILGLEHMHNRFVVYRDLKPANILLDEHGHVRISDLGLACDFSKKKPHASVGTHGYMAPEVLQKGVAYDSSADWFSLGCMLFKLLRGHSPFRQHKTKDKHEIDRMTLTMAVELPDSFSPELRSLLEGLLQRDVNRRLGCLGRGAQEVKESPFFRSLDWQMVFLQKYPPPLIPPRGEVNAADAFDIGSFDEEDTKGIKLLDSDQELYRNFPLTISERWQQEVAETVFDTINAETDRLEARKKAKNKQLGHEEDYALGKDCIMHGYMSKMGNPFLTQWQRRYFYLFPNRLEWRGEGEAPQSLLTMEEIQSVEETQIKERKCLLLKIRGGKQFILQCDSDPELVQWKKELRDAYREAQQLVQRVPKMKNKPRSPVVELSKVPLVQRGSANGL
# [9] = target: Beta-2 adrenergic receptor (Homo sapiens) (UniProt P07550); test: beta2AR agonists driving receptor internalization, pilot screen, cell-based, FAP fluorogen, flow cytometry, validation set (AID 504459;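 active means percent response above 42, roughly 3 SD of non-fluorescent test compounds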;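 further: agonist-driven loss of surface beta2AR via internalization measured by FAP dye flow cytometry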); settings: Am2.2-beta2AR cells, FAP surface receptor flow cytometry; at 10 µM; stronger effect = higher value
# Sequence of Beta-2 adrenergic receptor (Homo sapiens) (P07550 whole entry, looked up): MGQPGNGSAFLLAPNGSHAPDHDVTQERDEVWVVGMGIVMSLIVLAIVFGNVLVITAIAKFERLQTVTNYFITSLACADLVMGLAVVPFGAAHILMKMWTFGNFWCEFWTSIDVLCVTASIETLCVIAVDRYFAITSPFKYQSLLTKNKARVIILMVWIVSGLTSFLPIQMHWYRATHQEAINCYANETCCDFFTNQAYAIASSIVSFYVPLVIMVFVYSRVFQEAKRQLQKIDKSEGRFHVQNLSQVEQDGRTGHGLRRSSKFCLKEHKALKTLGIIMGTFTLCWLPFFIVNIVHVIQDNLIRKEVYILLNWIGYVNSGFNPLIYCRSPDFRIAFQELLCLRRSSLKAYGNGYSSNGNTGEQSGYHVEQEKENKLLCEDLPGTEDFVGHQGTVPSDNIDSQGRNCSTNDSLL
# [10] = target: AP-2 complex subunit beta (Homo sapiens) (UniProt P63010); test: inhibitors of arrestin peptide binding to AP2, pilot screen, biochemical, validation set, GST-AP2 beads, flow cytometry (AID 504541;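 active means inhibition above 54%, about 3 SD of non-fluorescent compounds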;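 further: AP2 carries R879A mutation and is captured from E. coli lysate; bead-bound FITC arrestin peptide fluorescence measuring arrestin peptide binding to AP2; 0% = DMSO wells and 100% = excess unlabeled arrestin peptide control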); settings: FITC arrestin peptide, at 10 µM, stronger effect = higher value, AP2 beta2 appendage fragment, R879A mutant
# Sequence of AP-2 complex subunit beta (Homo sapiens) (P63010 whole entry, looked up, the tested form may be a part, one chain of several): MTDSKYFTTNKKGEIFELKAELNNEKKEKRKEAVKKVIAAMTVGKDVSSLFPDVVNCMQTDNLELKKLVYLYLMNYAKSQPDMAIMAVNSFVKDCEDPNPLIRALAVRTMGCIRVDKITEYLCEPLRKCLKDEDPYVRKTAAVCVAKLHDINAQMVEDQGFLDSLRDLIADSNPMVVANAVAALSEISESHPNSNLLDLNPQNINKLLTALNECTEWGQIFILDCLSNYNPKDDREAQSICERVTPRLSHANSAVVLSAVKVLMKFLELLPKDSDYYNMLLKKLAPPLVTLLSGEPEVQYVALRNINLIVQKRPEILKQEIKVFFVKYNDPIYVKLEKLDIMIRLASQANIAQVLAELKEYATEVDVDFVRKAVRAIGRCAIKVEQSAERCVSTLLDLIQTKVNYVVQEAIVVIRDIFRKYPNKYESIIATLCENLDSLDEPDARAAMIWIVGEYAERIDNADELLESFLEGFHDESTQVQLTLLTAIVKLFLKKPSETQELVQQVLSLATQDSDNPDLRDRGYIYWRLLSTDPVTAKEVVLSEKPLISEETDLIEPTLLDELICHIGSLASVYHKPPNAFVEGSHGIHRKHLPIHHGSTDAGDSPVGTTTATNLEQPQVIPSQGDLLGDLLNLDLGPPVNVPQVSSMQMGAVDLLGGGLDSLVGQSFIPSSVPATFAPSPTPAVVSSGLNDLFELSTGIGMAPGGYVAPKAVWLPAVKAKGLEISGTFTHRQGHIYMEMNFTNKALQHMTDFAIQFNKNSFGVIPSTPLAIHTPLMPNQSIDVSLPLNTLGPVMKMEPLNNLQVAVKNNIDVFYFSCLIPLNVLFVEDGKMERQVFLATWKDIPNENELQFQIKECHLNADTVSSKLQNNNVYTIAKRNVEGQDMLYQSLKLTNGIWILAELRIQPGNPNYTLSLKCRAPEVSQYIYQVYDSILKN
# [11] = yeast V-ATPase proton transport modulators, S. cerevisiae, pHLuorin, HTS validation (AID 504600; in the data active means response above about 15%;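 further: plate controls were DMSO for no effect and reference compound for full effect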); settings: S. cerevisiae pHLuorin cytosolic pH, at 10 µM, stronger effect = higher value
# [12] = tested on: anti-desmoglein-3 scFv antibody binding to human DSG3; test: inhibitors of anti-DSG3 scFv binding to DSG3, pilot screen, biochemical, validation compound set, bead-based, flow cytometry (AID 588368;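 active means binding below the plate cutoff, the plate median minus 3 SD, with a reading above zero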;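 further: signal is the median channel fluorescence of bead-bound GFP antibody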); settings: Protein G beads, DSG3-Fc, scFv-GFP binding, at 10 µM, stronger effect = lower value
# [13] = inhibitors of fungal efflux pumps CDR1, CDR2, MDR1, pilot screen, validation compound set, multiplex, phenotypic (AID 588506;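 active means efflux inhibition above 0.42, the validation set average plus 4 SD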;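 further: Nile Red retained in cells so higher fluorescence means more efflux inhibition; 0 = negative control wells and 1 = enniatin B 25 µM full block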); settings: S. cerevisiae pump-expressing triplex, Nile Red efflux flow cytometry; at 10 µM; stronger effect = higher value; the pumps come from Candida albicans
# [14] = target: ATP-binding cassette sub-family B member 6 (Homo sapiens) (UniProt Q9NP58); test: ABCB6 transporter inhibitors, pilot screen, K562-ABCB6 cells, flow cytometry, validation set (AID 588550;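 active means inhibition above the screen-wide mean plus 3 SD, about 51%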;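 further: 0% = DMSO wells and 100% = benzethonium chloride 70 µM positive control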); settings: K562-ABCB6 porphyrin accumulation, 1 h, at 10 µM, stronger effect = higher value
# Sequence of ATP-binding cassette sub-family B member 6 (Homo sapiens) (Q9NP58 whole entry, looked up): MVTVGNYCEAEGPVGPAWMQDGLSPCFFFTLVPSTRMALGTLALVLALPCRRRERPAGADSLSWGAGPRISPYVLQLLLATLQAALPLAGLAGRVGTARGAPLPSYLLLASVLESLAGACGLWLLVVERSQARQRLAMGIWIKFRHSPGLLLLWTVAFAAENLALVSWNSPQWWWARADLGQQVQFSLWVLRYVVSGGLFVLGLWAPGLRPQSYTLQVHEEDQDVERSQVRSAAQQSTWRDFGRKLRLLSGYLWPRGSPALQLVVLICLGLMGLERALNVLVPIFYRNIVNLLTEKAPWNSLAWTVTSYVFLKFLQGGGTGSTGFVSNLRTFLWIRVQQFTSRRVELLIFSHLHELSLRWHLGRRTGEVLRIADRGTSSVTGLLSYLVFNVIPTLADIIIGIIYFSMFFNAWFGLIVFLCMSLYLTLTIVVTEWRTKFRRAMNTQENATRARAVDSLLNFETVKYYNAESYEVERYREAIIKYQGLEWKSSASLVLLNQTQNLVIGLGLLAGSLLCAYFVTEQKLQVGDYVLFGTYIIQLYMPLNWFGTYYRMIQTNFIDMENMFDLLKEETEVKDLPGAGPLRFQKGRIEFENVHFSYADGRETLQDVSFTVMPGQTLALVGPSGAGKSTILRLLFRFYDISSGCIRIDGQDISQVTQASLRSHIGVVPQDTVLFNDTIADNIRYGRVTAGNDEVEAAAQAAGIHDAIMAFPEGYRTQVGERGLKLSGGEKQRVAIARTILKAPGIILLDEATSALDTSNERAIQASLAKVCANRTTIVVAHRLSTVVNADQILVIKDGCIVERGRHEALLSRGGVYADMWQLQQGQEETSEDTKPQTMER
# [15] = promoters of myeloid differentiation in arrested cells, primary screen, cell-based, GFP/MAC1 double positive, flow cytometry, validation set (AID 588685;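 active means differentiation response of at least 50%, scaled between solvent and reference control, from cells with both markers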;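 further: compound exposure lasts four days before antibody staining and flow analysis; 0% = DMSO wells and 100% = 5 µM fulvestrant positive control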); settings: ER-HoxA9 marrow cells, stronger effect = higher value, normalized: vehicle 0, fulvestrant 100
# [16] = RPL19A-GFP modulators, yeast TOR pathway, confirmation, cell-based, S. cerevisiae, flow cytometry, cherry picks, mother/daughter gates (AID 2270;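 active means GFP response below 50% of the DMSO control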); settings: S. cerevisiae RPL19A-GFP strain, 3 h, at 10 µM, stronger effect = lower value, 100 = same GFP as DMSO wells
# [17] = LAP4-GFP expression modulators in yeast, confirmation, cell-based, cherry picks, flow cytometry, mother/daughter gates (AID 2271;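 active means GFP response above 150% of the DMSO control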;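 further: ratio of sample to DMSO plate mean so 100% equals DMSO level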); settings: S. cerevisiae LAP4-GFP strain, 3 h, at 10 µM, stronger effect = higher value, 100 means same as DMSO control
# [18] = modulators of MEP2-GFP levels in yeast, confirmation, S. cerevisiae, flow cytometry GFP, cherry picks (AID 2272);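 further: ratio of well signal to plate DMSO mean so 100% equals DMSO level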; settings: S. cerevisiae MEP2-GFP strain, 3 h, at 10 µM, stronger effect = higher value
# [19] = modulators of CIT2-GFP expression in yeast, confirmation, S. cerevisiae, GFP fusion, cherry picks, mother/daughter gates (AID 2274;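 active means GFP response above 150% of the DMSO level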); settings: S. cerevisiae CIT2-GFP strain, flow cytometry, 3 h, at 10 µM, stronger effect = higher value
# [20] = measured here: daughter cell gate
# [21] = measured here: mother cell gate
# [22] = measured here: daughter cell gate response
# [23] = measured here: mother cell gate response
structure (smiles),measurement,setting,value
O=C1OC(=O)C2C1[C@@H]1CC[C@H]2O1 (some centres not stated),percent of DMSO control GFP,[1],96.6% (inactive)
same,GFP response vs DMSO,[2],103% (inactive)
same,percent response of DMSO control,[3],118% (inactive)
same,GFP response vs DMSO,[4],72.6% (inactive)
same,double positive events,[5],60.8%
same,vesicle binding response,[5],195% (inactive)
same,inhibition,[6],-8.09% (inactive)
same,superoxide response (% of plate),[7],94.4% (inactive)
same,aptamer binding inhibition,[8],3% (inactive)
same,response,[9],-8.34% (inactive)
same,inhibition,[10],-1.78% (inactive)
same,response,[11],-0.92% (inactive)
same,binding (% of control),[12],107% (inactive)
same,efflux inhibition (fraction of control),[13],-0.24 (inactive)
same,inhibition,[14],7% (inactive)
same,differentiation response,[15],-0.82% (inactive)
COc1ccc(NC(=O)C2C(=O)N(CCO)C3(C)CC2c2ccccc2O3)cc1 (configuration not stated),percent of DMSO control GFP,[1],99.6% (inactive)
same,GFP response vs DMSO,[2],106% (inactive)
same,percent response of DMSO control,[3],104% (inactive)
same,GFP response vs DMSO,[4],79.8% (inactive)
same,double positive events,[5],70.2%
same,vesicle binding response,[5],158% (inactive)
same,inhibition,[6],5.49% (inactive)
same,superoxide response (% of plate),[7],96.6% (inactive)
same,aptamer binding inhibition,[8],3% (inactive)
same,response,[9],-2.11% (inactive)
same,inhibition,[10],6.58% (inactive)
same,response,[11],-0.98% (inactive)
same,binding (% of control),[12],107% (inactive)
same,efflux inhibition (fraction of control),[13],-0.46 (inactive)
same,inhibition,[14],13% (inactive)
same,differentiation response,[15],5.73% (inactive)
Cc1c(CC(C)C)nc(N)c(C#N)c1-c1ccccc1,GFP response vs DMSO,[16],98.4% (inactive)
same,GFP response vs DMSO,[16]; [20],99.8%
same,GFP response vs DMSO,[16]; [21],99.7%
same,GFP response relative to DMSO,[17],94.2% (inactive)
same,GFP response relative to DMSO,[17]; [22],89.3%
same,GFP response relative to DMSO,[17]; [23],92.6%
same,GFP response vs DMSO,[18],102% (inactive)
same,"GFP response, % of DMSO",[19],102% (inactive)
same,"GFP response, % of DMSO",[19]; [20],102%
same,"GFP response, % of DMSO",[19]; [21],100%
O=S(=O)(c1ccc(Cl)cc1)c1snnc1-c1ccccc1,GFP response vs DMSO,[16],93.7% (inactive)
same,GFP response vs DMSO,[16]; [20],92.2%
same,GFP response vs DMSO,[16]; [21],96.6%
same,GFP response relative to DMSO,[17],126% (inactive)
same,GFP response relative to DMSO,[17]; [22],123%
same,GFP response relative to DMSO,[17]; [23],129%
same,GFP response vs DMSO,[18],98.8% (inactive)
same,"GFP response, % of DMSO",[19],95.9% (inactive)
same,"GFP response, % of DMSO",[19]; [20],92.1%
same,"GFP response, % of DMSO",[19]; [21],96.7%
CCOc1cc(C(=S)N2CCCCC2)ccc1OS(=O)(=O)c1ccc(Cl)cc1,GFP response vs DMSO,[16],96.5% (inactive)
same,GFP response vs DMSO,[16]; [20],96.1%
same,GFP response vs DMSO,[16]; [21],96.5%
same,GFP response relative to DMSO,[17],102% (inactive)
same,GFP response relative to DMSO,[17]; [22],101%
same,GFP response relative to DMSO,[17]; [23],105%
same,GFP response vs DMSO,[18],103% (inactive)
same,"GFP response, % of DMSO",[19],100% (inactive)
same,"GFP response, % of DMSO",[19]; [20],99.3%
same,"GFP response, % of DMSO",[19]; [21],98.2%
